# Results filed as inconclusive are left out. Where a call stands in place of a potency, no number is given. Unmarked numbers belong to inactive results. Active and inactive are the calls of the source. Calls come from the whole dose curve; as a rule, active = well fitted curve in the direction sought with a large enough effect; inconclusive = small, poorly fitted or top-dose-only effect, or another doubt; inactive = no such curve, though single readings can be large; an effect the other way counts as inactive or inconclusive.
# Legend:
# [1] = target: Rap guanine nucleotide exchange factor 3 (Homo sapiens) (UniProt O95398); assay: Confirmatory qHTS for agonist of cAMP-regulated guanine nucleotide exchange factor 3 (EPAC1) (AID 1645881);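 note: EPAC1 catalysed release of BODIPY-GDP from Rap1B seen as fluorescence loss; nearly all actives have a fitted effect of over 75% in size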
# Rap guanine nucleotide exchange factor 3 (Homo sapiens), sequence (O95398 whole entry, looked up): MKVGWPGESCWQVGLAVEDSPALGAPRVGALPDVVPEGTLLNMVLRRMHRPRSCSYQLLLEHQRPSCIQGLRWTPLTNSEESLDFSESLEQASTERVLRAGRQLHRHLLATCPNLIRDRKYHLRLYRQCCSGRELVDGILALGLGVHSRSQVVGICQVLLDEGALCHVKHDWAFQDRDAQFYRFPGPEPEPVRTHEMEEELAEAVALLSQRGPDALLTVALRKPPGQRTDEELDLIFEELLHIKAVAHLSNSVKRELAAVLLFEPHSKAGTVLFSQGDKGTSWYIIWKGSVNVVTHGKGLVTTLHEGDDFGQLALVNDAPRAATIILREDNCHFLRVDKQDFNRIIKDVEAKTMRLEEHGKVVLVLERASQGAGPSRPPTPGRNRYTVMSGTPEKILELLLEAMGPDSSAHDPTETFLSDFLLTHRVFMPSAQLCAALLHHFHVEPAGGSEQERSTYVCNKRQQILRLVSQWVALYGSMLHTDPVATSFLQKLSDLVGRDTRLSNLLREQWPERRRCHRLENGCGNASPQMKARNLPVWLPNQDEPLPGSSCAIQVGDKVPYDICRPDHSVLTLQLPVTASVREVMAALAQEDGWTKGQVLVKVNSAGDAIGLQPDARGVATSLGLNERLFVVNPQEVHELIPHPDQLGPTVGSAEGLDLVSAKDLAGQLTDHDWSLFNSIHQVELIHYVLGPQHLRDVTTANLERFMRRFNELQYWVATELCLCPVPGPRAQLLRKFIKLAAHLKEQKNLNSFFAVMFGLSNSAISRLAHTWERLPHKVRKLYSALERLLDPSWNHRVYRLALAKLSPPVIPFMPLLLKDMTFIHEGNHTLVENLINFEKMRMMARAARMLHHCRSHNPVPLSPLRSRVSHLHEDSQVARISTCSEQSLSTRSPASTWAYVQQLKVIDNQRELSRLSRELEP
# [2] = target: Rap guanine nucleotide exchange factor 4 (Homo sapiens) (UniProt Q8WZA2); assay: Confirmatory qHTS for agonist of cAMP-regulated guanine nucleotide exchange factor 4 (EPAC2) (AID 1645884);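 note: nucleotide exchange releases bodipy-GDP from Rap1 and this lowers its fluorescence; nearly all actives have a fitted effect of over 65% in size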
# Rap guanine nucleotide exchange factor 4 (Homo sapiens), sequence (Q8WZA2 whole entry, looked up): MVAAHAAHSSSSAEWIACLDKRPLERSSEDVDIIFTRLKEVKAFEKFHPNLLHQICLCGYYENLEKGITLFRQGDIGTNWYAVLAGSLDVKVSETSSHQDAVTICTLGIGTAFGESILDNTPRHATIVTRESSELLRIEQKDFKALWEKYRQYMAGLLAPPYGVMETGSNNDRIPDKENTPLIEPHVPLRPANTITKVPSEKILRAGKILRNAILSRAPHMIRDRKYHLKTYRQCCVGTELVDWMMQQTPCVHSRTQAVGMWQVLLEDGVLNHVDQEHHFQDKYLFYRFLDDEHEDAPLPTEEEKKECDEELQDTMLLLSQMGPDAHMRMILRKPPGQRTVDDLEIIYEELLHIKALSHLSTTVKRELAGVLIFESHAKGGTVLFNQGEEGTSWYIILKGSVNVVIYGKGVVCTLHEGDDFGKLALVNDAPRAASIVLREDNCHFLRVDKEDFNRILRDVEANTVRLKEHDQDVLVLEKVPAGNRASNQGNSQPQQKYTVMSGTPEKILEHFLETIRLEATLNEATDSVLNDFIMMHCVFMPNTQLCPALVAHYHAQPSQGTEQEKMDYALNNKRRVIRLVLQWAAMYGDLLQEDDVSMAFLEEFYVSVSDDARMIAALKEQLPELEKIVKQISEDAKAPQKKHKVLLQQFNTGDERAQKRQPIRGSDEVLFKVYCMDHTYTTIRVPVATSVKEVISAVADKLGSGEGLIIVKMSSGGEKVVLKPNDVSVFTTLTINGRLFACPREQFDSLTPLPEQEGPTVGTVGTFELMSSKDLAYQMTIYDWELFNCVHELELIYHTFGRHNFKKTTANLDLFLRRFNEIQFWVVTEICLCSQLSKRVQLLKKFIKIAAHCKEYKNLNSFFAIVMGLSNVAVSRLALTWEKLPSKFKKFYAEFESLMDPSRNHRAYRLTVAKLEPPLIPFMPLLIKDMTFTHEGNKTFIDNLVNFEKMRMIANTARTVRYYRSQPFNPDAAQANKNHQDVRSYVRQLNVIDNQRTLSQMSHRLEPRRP
# [3] = target: Rap guanine nucleotide exchange factor 3 (Homo sapiens) (UniProt O95398); assay: Counterscreen qHTS for antagonist of cAMP-regulated guanine nucleotide exchange factor 3 (EPAC1) (AID 1645888);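 note: fluorescence loss as bound BODIPY-GDP is released from Rap1B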
# Method in brief: (§1)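 Rap1B–BODIPY-GDP (250 nM) with 50 uM GDP; compounds pin-transferred to 9.74 nM–152 uM final (activator) or from 7.32 nM upwards (inhibitor). Fluorescence Ex/Em 480/540 nm read at 5 and 30 min, then after adding cAMP or buffer, at room temperature.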
# [4] = target: Rap guanine nucleotide exchange factor 3 (Homo sapiens) (UniProt O95398); assay: Counterscreen qHTS for agonist of cAMP-regulated guanine nucleotide exchange factor 3 (EPAC1) (AID 1645889); note: nearly all actives have a fitted effect of over 40% in size; note: potency is the fitted concentration of half-maximal effect
# Method in brief: as §1
SMILES,Potency [1],Potency [2],Potency [3],Potency [4],activation [2],"activity change, negative = inhibition [3]",activation [4]
Cc1ccc(SCc2cc(=O)c3c(=O)n(-c4ccccc4)[nH]c3[nH]2)cc1,inactive,inactive,inactive,–,–,–,–
FC(F)(F)C1=Nc2cccc3cccc(c23)N1,inactive,inactive,inactive,–,–,–,–
COc1ccc(-c2nc3ccccc3nc2-c2ccccc2)cc1,inactive,inactive,inactive,–,–,–,–
Cc1noc(C)c1COc1ccccc1C(=O)N(C)Cc1ccc(C(C)(C)C)cc1,inactive,inactive,inactive,inactive,–,–,–
CCCCn1nnnc1C(c1cc2ccccc2o1)N1CCN(c2ncccc2C#N)CC1 (stereo unspecified),inactive,–,–,–,"8.35% [at 17.1 µM, percent relative to cAMP agonist control]",-7.87% [at 30.8 µM],–
Cc1cc(C(C)(C)C)cc(C)c1COC(=O)c1cccnc1,inactive,inactive,inactive,inactive,–,–,–
COCCNc1nc(Oc2cccc(F)c2)c2sccc2n1,inactive,inactive,inactive,–,–,–,–
CCOC(=O)Cn1nc(C)c(NC(=O)COc2ccccc2[N+](=O)[O-])c1C,inactive,–,–,–,"1.83% [at 17.1 µM, percent relative to cAMP agonist control]",-12.5% [at 30.8 µM],2.17% [at 30.8 µM]
O=C(Nc1ccncc1)c1cc2ccccc2cc1O,inactive,inactive,inactive,inactive,–,–,–
COc1ccc(C)cc1NC(=O)c1ccc2c(SCC(=O)O)c3c(nc2c1)CCCC3,inactive,inactive,inactive,–,–,–,–
COc1ccc(-c2cc(N)n(S(=O)(=O)c3c(F)c(F)c(F)c(F)c3F)n2)cc1OC,inactive,–,–,–,"7.68% [at 17.1 µM, percent relative to cAMP agonist control]",6.6% [at 30.8 µM],–
CC(c1ccon1)N(C)Cc1cn(C)nc1-c1cccc(Cl)c1 (stereo unspecified),inactive,inactive,inactive,inactive,–,–,–
C=C1SC(Nc2c(C)cccc2C)=NC12CCCCC2,inactive,inactive,inactive,inactive,–,–,–
Cc1ccc(S(=O)(=O)N2CCN(c3ncnc4sccc34)CC2)cc1C,inactive,inactive,inactive,–,–,–,–
Cc1ccc2c(CC(=O)OCc3cc(=O)n4c(n3)sc3ccccc34)coc2c1,inactive,inactive,inactive,inactive,–,–,–
CN(CC(=O)Nc1ccccc1Cl)C(=O)c1ccc(Cl)c(S(=O)(=O)N2CCCCCC2)c1,inactive,inactive,inactive,inactive,–,–,–
CC(C)CCNC(=O)c1cnn2c(C(F)(F)F)cc(-c3ccco3)nc12,inactive,inactive,inactive,inactive,–,–,–
O=C(NC1CC1)C1CCN(S(=O)(=O)c2cc([N+](=O)[O-])ccc2Cl)CC1,inactive,inactive,inactive,–,–,–,–
O=C(CCCN1C(=O)/C(=C/c2ccccc2)SC1=S)Nc1ccccc1O,inactive,inactive,inactive,inactive,–,–,–
COc1cc(/C=C/C(=O)c2ccc3c(c2)OCCO3)cc(Br)c1OCC(=O)N(C)C,inactive,inactive,inactive,–,–,–,–
C/C(=N/NS(=O)(=O)c1ccc(C(C)(C)C)cc1)c1ccc2c(c1)OCO2,inactive,–,–,–,"7.62% [at 17.1 µM, percent relative to cAMP agonist control]",-17.7% [at 30.8 µM],–
Fc1ccc2c(-c3cccc(C(F)(F)F)c3)c(-c3ccccc3)ncc2c1,inactive,inactive,inactive,inactive,–,–,–
COc1ccccc1/C=C/C=c1\sc2nc(=O)c(Cc3ccccc3)nn2c1=O,inactive,inactive,inactive,inactive,–,–,–
CCN(CC)S(=O)(=O)c1ccc2[nH]c(=O)cc(C(=O)Nc3ccc(C)c(S(=O)(=O)N(CC)CC)c3)c2c1,inactive,inactive,inactive,inactive,–,–,–
CCOC(=O)C1=C(C)NC(C)=C(C(=O)OCC)C1C(=O)OCC(=O)NCc1ccc(F)cc1,inactive,inactive,inactive,inactive,–,–,–
CCC1SC2=NC(C)=C(C(=O)OC)C(c3cccs3)N2C1=O (stereo unspecified),inactive,–,–,–,"-2.13% [at 17.1 µM, percent relative to cAMP agonist control]",-9.77% [at 30.8 µM],5.87% [at 30.8 µM]
O=C(O)c1ccc(COc2ccccc2/C=C2\NC(=O)N(Cc3ccc(F)cc3)C2=O)cc1,inactive,inactive,inactive,inactive,–,–,–

SMILES,Potency [1],Potency [2],Potency [3],Potency [4],activation [2],"activity change, negative = inhibition [3]",activation [4]
Cc1cccc(NC(=S)N2CCN(S(=O)(=O)c3cccc(F)c3)CC2)c1,inactive,inactive,inactive,inactive,–,–,–
CCOC(=O)C1=C(N)Oc2ccc3ccccc3c2C1c1ccc(O)cc1 (stereo unspecified),inactive,inactive,inactive,inactive,–,–,–
CCc1c(C2(O)CCCCC2)[nH]c2c(C(=O)OC)cc(Cl)cc12,inactive,inactive,inactive,inactive,–,–,–
COc1cc2c(c(OC)c1OC)C(c1ccccc1C)CC(=O)O2 (stereo unspecified),inactive,inactive,inactive,inactive,–,–,–
CCOC(=O)[C@H](C)N1[C@H](C)[C@H](c2ccccc2)Oc2ccc(Cl)cc2S1(=O)=O,inactive,–,–,–,"3.08% [at 17.1 µM, percent relative to cAMP agonist control]",6.25% [at 30.8 µM],25.5% [at 30.8 µM]
O=C(O)CSc1nnc(COc2cccc3ccccc23)n1Cc1ccccc1,inactive,inactive,inactive,inactive,–,–,–
CC(=O)NC(c1ccc(Cl)cc1Cl)c1ccc2cccnc2c1O (stereo unspecified),inactive,inactive,inactive,inactive,–,–,–
CC(C)OP(=O)(OC(C)C)C1(NS(=O)(=O)c2ccc(Cl)cc2)C=C(Cl)C(=O)C(Cl)=C1,inactive,–,–,–,"-0.932% [at 17.1 µM, percent relative to cAMP agonist control]",-5.74% [at 30.8 µM],22.3% [at 30.8 µM]
CC(=O)C1=C(O)C2(C)c3c(O)c(C)c(O)c(C(C)=O)c3OC2CC1=O (stereo unspecified),inactive,–,–,–,"-4.59% [at 17.1 µM, percent relative to cAMP agonist control]",-6.21% [at 30.8 µM],-4.12% [at 30.8 µM]
COc1ccc(-c2ccc(C(=O)NCC3CC3)c3occc23)c(C)c1,inactive,inactive,inactive,inactive,–,–,–
O=C(NCCc1ccccc1)c1cccc(NC(=O)c2ccccc2)c1,inactive,inactive,inactive,inactive,–,–,–
O=C(O)c1ccc(COc2ccc3ccccc3c2/C=C2/NC(=O)N(Cc3ccc(F)cc3)C2=O)cc1,inactive,inactive,inactive,inactive,–,–,–
CCCCN(CCCC)Cc1cc(=O)oc2cc(OC)ccc12,inactive,inactive,inactive,inactive,–,–,–
Cc1ccc(C(=O)NNC(=O)c2ccccc2O)cc1S(=O)(=O)N1CCCCC1,inactive,inactive,inactive,inactive,–,–,–
COc1ccc(/C=N/NC(=O)c2ccccc2O)cc1Cn1nnc2ccccc21,inactive,inactive,inactive,inactive,–,–,–
O=C(CSc1n[nH]c(=O)[nH]c1=O)Nc1ccc2c(c1)C(=O)c1ccccc1C2=O,inactive,inactive,inactive,inactive,–,–,–
C[C@@H]1CCCCCCCCC(=O)OCCN1C(=O)OC(C)(C)C,inactive,inactive,inactive,inactive,–,–,–
CN(C)c1cc(Cl)c2nonc2c1N,inactive,inactive,inactive,inactive,–,–,–
COC1OC(c2ccccc2)=C(c2cnc(N)nc2)c2ccc(F)cc21 (stereo unspecified),inactive,–,–,–,"3.06% [at 17.1 µM, percent relative to cAMP agonist control]",-3.58% [at 30.8 µM],11.3% [at 30.8 µM]
Cc1cc(C)c2c(CN3CCC(C)CC3)cc(=O)oc2c1,inactive,–,–,–,"-1.95% [at 17.1 µM, percent relative to cAMP agonist control]",10.9% [at 30.8 µM],22% [at 30.8 µM]
CCOc1cc(/C=N/O)cc(Br)c1OCc1ccc(Cl)cc1,inactive,inactive,inactive,inactive,–,–,–
COc1cnc(N(C)C)nc1Sc1cccc(Cl)c1,inactive,–,–,–,"2.02% [at 17.1 µM, percent relative to cAMP agonist control]",-24.7% [at 30.8 µM],-4.79% [at 30.8 µM]
CCc1ccc(S(=O)(=O)Nc2cc(SCC(=O)O)c(O)c3ccccc23)cc1,inactive,inactive,inactive,14.1 µM (active),–,–,–
Cc1ccc(C2CC(c3cccs3)=NN2C(=O)c2ccco2)o1 (stereo unspecified),inactive,–,–,–,"1.82% [at 17.1 µM, percent relative to cAMP agonist control]",-15.2% [at 30.8 µM],16.2% [at 30.8 µM]
COC1=C/C(=C/c2c(N)n3nc(-c4ccc(C)cc4)sc3nc2=O)C=CC1=O,inactive,inactive,inactive,inactive,–,–,–
Cn1c(N)c(C(=O)COC(=O)Cc2ccc(Cl)c(Cl)c2)c(=O)n(C)c1=O,inactive,inactive,inactive,inactive,–,–,–

# From PubChem BioAssay (NCATS)
